The source of these data is PubChem BioAssay (EPA / NIEHS).

Assay [1] concerns the target Estrogen receptor (Homo sapiens) (UniProt P03372). Put plainly: OT_ERa_GFPERaERE_0480: Odyssey Thera (OT) 8-hour HeLa Transcription Induction Assay for Estrogen Receptor (AID 2283381; active = hit-call score of the fitted dose curve at least 0.9, where 1 is the maximum; inactive = score below 0.9). The essentials: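 HeLa cells expressing GFP reporter under estrogen response element, imaged 8 h after dosing. GFP induction quantified by high-content fluorescence microscopy image analysis; gain of signal fitted versus DMSO.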

For assay [2] the target is unchanged. Put plainly: OT_ERa_GFPERaERE_0120: Odyssey Thera (OT) 2-hour HeLa Transcription Induction Assay for Estrogen Receptor (AID 2283382). The essentials: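 HeLa cells were dosed for 2 h, then GFP reporter induction was quantified by fluorescence microscopy with high-content image analysis. Gain of signal fitted against DMSO baseline.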
The target in assay [3] is Bile acid receptor (Homo sapiens) (UniProt Q96RI1). Put plainly: OT_FXR_FXRSRC1_0480: Odyssey Thera (OT) 8-hour HEK293T Protein-Complementation Assay for Farnesoid X receptor/SRC-1 Co-activator (AID 2283383). In short, it runs like this:
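HEK293T protein-fragment complementation assay: FXR and SRC-1 coactivator are fused to reporter fragments, and their interaction restores a fluorescent reporter. Readout was taken 8 h after dosing, with gain of signal fit relative to DMSO.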

Assay [4] shares this target. The assay can be described thus: OT_FXR_FXRSRC1_1440: Odyssey Thera (OT) 24-hour HEK293T Protein-Complementation Assay for Farnesoid X receptor/SRC-1 Co-activator (AID 2283384). The essentials:
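HEK293T cells, 24 h after chemical dosing. FXR–SRC-1 coactivator interaction read as fluorescence from protein-fragment complementation of a split reporter. Gain of signal fitted against DMSO baseline.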

In assay [5] the target is Retinoic acid receptor RXR-alpha (Homo sapiens) (UniProt P19793). Put plainly: OT_NURR1_NURR1RXRa_0480: Odyssey Thera (OT) 8-hour HEK293T Protein Complementation Assay for Nurr1/retinoid X receptor (RXR) (AID 2283385). The essentials: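 HEK293T cells expressing Nurr1 and RXRα fused to reporter fragments (protein-fragment complementation); fluorescence measured 8 h after dosing. Gain of signal fitted relative to DMSO.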

In assay [6] the target is Peroxisome proliferator-activated receptor gamma (Homo sapiens) (UniProt P37231). The assay can be described thus: OT_PPARg_PPARgSRC1_0480: Odyssey Thera (OT) 8-hour Protein-Complementation Assay for Peroxisome Proliferator-activated Receptor Gamma / SRC-1 Co-activator (AID 2283387).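 Note: nuclear to cytoplasmic split Venus YFP fluorescence ratio reporting PPARg SRC-1 interaction.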 The essentials: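 Protein-fragment complementation of split Venus YFP reports PPARg/SRC-1 interaction in HEK293T (transfected 48 h before treatment), exposed 8 h. Readout: N/C fluorescence ratio at 488 nm from imaging, Draq5 for segmentation, positive fit relative to DMSO.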

Assay [7] has the same target. Put plainly: OT_PPARg_PPARgSRC1_1440: Odyssey Thera (OT) 24-hour Protein-Complementation Assay for Peroxisome Proliferator-activated Receptor Gamma/ SRC-1 Co-activator (AID 2283388).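 Note: nuclear to cytoplasmic ratio of reconstituted Venus YFP fluorescence in fixed imaged cells.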 In short, it runs like this:
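Readout is the 488 nm N/C fluorescence ratio from fixed, Draq5-stained HEK293T cells after 24 h compound exposure. Cells carried transiently transfected PPARg and SRC-1 fused to Venus fragments, transfected 48 h before treatment.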

Assay [8] has as its target Retinoic acid receptor RXR-alpha (Homo sapiens) (UniProt P19793). The assay can be described thus: OT_NURR1_NURR1RXRa_1440: Odyssey Thera (OT) 24-hour HEK293T Protein Complementation Assay for Nurr1/retinoid X receptor (RXR) (AID 2283386). The essentials: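 HEK293T protein-fragment complementation of Nurr1 and RXRα fused to reporter fragments; compounds 24 h. Fluorescence gain from reconstituted reporter fitted versus DMSO.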

For assay [9], the target named is Estrogen receptor beta (Homo sapiens) (UniProt Q92731). Put plainly: OT_ER_ERbERb_1440: Odyssey Thera (OT) 24-hour HEK293T Protein-Complementation Assay for Estrogen Receptor-beta/-beta Homodimer (AID 2283380).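 Note: scored as signal increase over DMSO baseline for both agonists and antagonists.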 In short, it runs like this:
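HEK293T cells stably expressing ER beta LBD (aa 310-547) homodimer fragment-complementation reporter, dosed 24 h. Cells formaldehyde-fixed, Draq5-stained; gain in nuclear (agonist) or nuclear plus cytoplasmic (antagonist) fluorescence versus DMSO read by laser scanning cytometry.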

A short description of assay [10]: CEETOX_H295R_11DCORT: CeeTox H295R High-throughput Steroidogenesis Assay for 11-Deoxycortisol (11DCORT) (AID 2283432; active = hit-call score of the fitted dose curve at least 0.9, where 1 is the maximum; inactive = score below 0.9;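 for AC50: 11-deoxycortisol secreted into the medium measured by LC-MS/MS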). The settings on record: actives raise or lower the signal. The essentials:
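Human adrenal H295R cells were prestimulated with 10 uM forskolin for 48 h, then exposed to test chemical (0.1% DMSO final) for 48 h. Medium 11-deoxycortisol was quantified by MTBE extraction and HPLC-MS/MS; bidirectional fitting relative to DMSO.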

Results filed as inconclusive are left out. Active and inactive are the calls of the source. Rule for the calls, unless noted: active = hit-call score of the fitted dose curve at least 0.9, where 1 is the maximum; inconclusive = response in the unintended direction; inactive = score below 0.9.

The term AC50 denotes the concentration giving half of the maximal activity seen.

Sequence of Peroxisome proliferator-activated receptor gamma (Homo sapiens) (P37231 whole entry, looked up, the tested form may be a part): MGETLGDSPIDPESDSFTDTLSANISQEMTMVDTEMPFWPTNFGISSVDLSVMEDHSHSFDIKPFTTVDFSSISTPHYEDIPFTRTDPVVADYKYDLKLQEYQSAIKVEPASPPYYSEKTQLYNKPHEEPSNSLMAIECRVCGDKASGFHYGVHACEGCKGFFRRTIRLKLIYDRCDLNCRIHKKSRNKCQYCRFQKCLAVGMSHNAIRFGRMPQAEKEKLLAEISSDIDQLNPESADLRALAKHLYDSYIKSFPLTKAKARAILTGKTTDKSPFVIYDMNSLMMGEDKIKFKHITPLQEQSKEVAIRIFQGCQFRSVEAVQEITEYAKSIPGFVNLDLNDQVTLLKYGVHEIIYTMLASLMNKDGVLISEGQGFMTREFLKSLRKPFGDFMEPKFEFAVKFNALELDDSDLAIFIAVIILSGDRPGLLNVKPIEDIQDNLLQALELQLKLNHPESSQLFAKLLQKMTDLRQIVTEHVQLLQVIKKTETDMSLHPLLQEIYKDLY
Sequence of Estrogen receptor beta (Homo sapiens) (Q92731 whole entry, looked up, the tested form may be a part): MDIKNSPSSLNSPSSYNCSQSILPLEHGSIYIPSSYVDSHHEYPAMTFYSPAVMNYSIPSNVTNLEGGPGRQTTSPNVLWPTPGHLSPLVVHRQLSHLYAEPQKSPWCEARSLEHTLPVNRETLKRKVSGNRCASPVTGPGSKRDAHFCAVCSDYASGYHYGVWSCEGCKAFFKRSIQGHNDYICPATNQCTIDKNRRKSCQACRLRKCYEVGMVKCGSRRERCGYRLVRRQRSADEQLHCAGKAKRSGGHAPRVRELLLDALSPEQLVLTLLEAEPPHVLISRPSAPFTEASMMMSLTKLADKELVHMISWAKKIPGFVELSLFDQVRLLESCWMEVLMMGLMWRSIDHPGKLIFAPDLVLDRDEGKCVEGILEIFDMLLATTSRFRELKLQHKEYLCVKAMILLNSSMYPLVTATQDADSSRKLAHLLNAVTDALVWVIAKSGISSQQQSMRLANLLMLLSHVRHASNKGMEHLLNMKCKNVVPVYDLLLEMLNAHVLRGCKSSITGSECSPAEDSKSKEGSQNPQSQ
Sequence of Bile acid receptor (Homo sapiens) (Q96RI1 whole entry, looked up, the tested form may be a part): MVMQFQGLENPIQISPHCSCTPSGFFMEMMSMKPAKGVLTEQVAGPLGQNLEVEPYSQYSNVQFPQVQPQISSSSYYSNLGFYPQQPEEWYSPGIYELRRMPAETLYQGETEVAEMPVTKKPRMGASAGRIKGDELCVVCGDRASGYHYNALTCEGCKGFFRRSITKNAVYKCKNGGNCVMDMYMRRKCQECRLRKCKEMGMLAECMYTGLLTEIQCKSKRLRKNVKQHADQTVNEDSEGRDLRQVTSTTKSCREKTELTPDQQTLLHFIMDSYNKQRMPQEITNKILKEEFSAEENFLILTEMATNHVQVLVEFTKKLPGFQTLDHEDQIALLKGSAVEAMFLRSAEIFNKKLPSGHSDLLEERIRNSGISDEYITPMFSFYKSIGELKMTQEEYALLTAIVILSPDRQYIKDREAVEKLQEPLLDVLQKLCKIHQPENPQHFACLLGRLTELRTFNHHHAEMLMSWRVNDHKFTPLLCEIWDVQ
Sequence of Estrogen receptor (Homo sapiens) (P03372 whole entry, looked up): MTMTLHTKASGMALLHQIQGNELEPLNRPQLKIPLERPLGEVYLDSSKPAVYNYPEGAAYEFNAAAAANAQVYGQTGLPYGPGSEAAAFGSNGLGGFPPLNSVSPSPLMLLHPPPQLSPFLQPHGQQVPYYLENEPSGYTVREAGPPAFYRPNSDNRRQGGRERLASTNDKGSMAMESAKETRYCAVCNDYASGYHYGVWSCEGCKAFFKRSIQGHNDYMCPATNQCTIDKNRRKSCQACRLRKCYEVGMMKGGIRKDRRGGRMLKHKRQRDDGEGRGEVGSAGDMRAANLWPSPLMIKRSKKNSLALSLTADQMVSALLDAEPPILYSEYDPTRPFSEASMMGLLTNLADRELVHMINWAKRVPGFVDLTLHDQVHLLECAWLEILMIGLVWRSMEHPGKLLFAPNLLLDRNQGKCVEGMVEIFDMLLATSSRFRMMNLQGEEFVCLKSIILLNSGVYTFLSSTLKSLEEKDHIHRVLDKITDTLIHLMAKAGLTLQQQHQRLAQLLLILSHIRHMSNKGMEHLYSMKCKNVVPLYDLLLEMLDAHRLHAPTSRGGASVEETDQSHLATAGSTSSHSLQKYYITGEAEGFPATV
Sequence of Retinoic acid receptor RXR-alpha (Homo sapiens) (P19793 whole entry, looked up, the tested form may be a part): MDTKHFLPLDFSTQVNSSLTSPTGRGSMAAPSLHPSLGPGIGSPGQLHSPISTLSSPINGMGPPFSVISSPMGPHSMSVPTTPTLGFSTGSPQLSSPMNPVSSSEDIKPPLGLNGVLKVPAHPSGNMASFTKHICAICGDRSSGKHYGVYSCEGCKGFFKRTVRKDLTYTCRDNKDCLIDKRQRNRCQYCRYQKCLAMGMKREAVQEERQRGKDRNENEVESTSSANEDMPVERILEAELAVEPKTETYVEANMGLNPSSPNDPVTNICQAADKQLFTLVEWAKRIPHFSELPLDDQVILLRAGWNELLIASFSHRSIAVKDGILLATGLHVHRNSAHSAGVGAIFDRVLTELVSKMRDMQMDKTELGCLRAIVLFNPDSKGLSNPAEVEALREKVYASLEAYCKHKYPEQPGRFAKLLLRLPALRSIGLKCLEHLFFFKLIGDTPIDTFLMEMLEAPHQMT

On to `CCCCC(CC)COP(=O)(O)OCC(CC)CCCC` (stereo not drawn), for which the call in assay [1], in [2], in [3] and in assay [5] was inactive. The AC50 is 71.8 µM (active) in assay [4], 64.4 µM (active) in assay [6] and 67.8 µM (active) in assay [7].
Consider `O=S(=O)(O)c1ccc2ccccc2c1`, for which the compound was called inactive in assay [1], in assay [2], in assay [3], in assay [4], in [5] and in [8]. In addition, the call in assay [6] and in assay [7] was inactive.
For `CC(C)OC(=O)c1ccccc1C(=O)OC(C)C`, the call in assay [1], in assay [2], in [3], in assay [4], in [8] and in [6] was inactive. Moreover, the result in [7] was inactive.
With `O=C(OCCOCCOCCOC(=O)c1ccccc1)c1ccccc1`, the outcome in assay [9], in assay [1], in assay [2], in assay [3], in assay [4] and in assay [7] was inactive.
`CCN(Cc1cccc(S(=O)(=O)O)c1)c1ccc(C(=C2C=CC(=[N+](CC)Cc3cccc(S(=O)(=O)O)c3)C=C2)c2ccc(O)cc2S(=O)(=O)[O-])cc1`: the call in assay [9], in assay [1], in assay [2], in [5], in assay [8] and in [6] was inactive. Further, the outcome in [7] was inactive.
On to `CCCCCCOC(=O)c1ccccc1O`, for which the call in assay [9], in [1], in assay [2], in [3], in assay [4] and in assay [5] was inactive. In addition, the call in assay [8] and in [7] was inactive.
Regarding `Cc1cc(C)cc(O)c1`, the outcome in assay [9], in assay [1], in assay [2], in assay [8], in assay [6] and in assay [7] was inactive.
With `CC/C=C\CCOC(C)=O`, the compound was called inactive in [9], in [1], in assay [2], in [5], in assay [6] and in assay [7].
Consider `CC(=O)Nc1ccc(N=Nc2cc(C)ccc2O)cc1`, for which, in [10], the AC50 was 33.7 µM (active).
With `C(=C(c1ccccc1)c1ccccc1)c1ccccc1`, the AC50 in [9] is 1.59 µM (active); in [1] it was 1.61 µM (active); in assay [2], 1.52 µM (active); in assay [3] it was 73.5 µM (active); in [4], 76.8 µM (active); in assay [5] it was 90.2 µM (active). Also, the AC50 in assay [8] was 81.3 µM (active). The outcome in assay [6] and in assay [7] was inactive.
As to `CN(C)Cc1ccccc1O`, the outcome in assay [9], in assay [1], in [2], in assay [4], in assay [8] and in assay [7] was inactive.
In the case of `CCCCCCS`, the call in assay [10] was inactive.
Consider `C#C[C@]1(O)CC[C@H]2[C@@H]3CCc4cc(OC)ccc4[C@H]3CC[C@@]21C`, for which the AC50 is 0.0277 µM (active) in [1]; 0.0294 µM (active) in [2]; 60.4 µM (active) in assay [3]; 46.8 µM (active) in assay [4]; 78.8 µM (active) in assay [8]. Besides, the outcome in [5], in assay [6], in assay [7] and in [10] was inactive.
With `CCCCCCOC(=O)c1ccccc1`, the call in [9], in assay [1], in assay [2], in assay [3], in assay [5] and in [6] was inactive. The result in assay [7] was inactive.
Take `CNC(=S)NC`: the call in assay [1], in assay [2], in assay [3], in assay [4], in [5] and in assay [6] was inactive. Also, the compound was called inactive in assay [7].
For the compound `[Co]`, the result in [9], in assay [1], in assay [2], in [3], in assay [4] and in [8] was inactive. For the same compound, the call in [6] and in assay [7] was inactive.
As to `COC(=O)C1CCC(C(=O)OC)CC1` (stereo not drawn), the call in assay [9], in [1], in [2], in assay [3], in [4] and in assay [5] was inactive. The result in assay [7] was inactive.
On to `c1ccc(B(c2ccccc2)c2ccccc2)cc1`, for which the compound was classed as inactive in assay [1], in assay [3], in assay [4], in [5], in assay [8] and in assay [6]. Also, the call in assay [7] was inactive. The results for the AC50 in assay [2] and in [10] were 45.8 µM (active) and 33.7 µM (active), respectively.
Consider `CCCCOc1ccc(N)cc1`, for which the results for the AC50 in assay [9] and in assay [4] were 25.2 µM (active) and 36.9 µM (active), respectively. In addition, the compound was classed as inactive in assay [1], in [2], in assay [3], in assay [5], in assay [8] and in assay [6]. The call in assay [7] was inactive.
With `CC(CCl)OP(=O)(OC(C)CCl)OC(C)CCl` (stereo not drawn), the compound was called inactive in [9], in assay [1], in [2], in assay [3], in [4] and in [5]. For the same compound, in assay [7], the compound was classed as inactive.
In the case of `OC[C@@H](O)[C@@H](O)[C@H](O)[C@@H](O)CO`, the call in assay [1], in assay [5], in assay [8], in [6] and in [7] was inactive.
Consider `Cc1ccc(S(=O)(=O)NCl)cc1`, for which the result in [9], in assay [1], in assay [2], in [8], in assay [6] and in [7] was inactive.
For `CCCCCCC(C)OC(=O)CCCCC(=O)OC(C)CCCCCC` (stereo not drawn), the outcome in assay [9], in assay [1], in assay [2], in [3], in assay [4] and in [5] was inactive. Also, the call in [8], in [6] and in assay [7] was inactive.
Regarding `Cc1cccc(N(C)C)c1`, in [10], the call was inactive.
On the same count and under the same terms, then `Nc1ccc(Oc2cccc(Oc3ccc(N)cc3)c2)cc1`, with “inactive”.
Regarding `CC(Cc1ccc(O)c(O)c1)C(C)Cc1ccc(O)c(O)c1` (stereo not drawn), the AC50 was 11.9 µM (active) in assay [9], 11.9 µM (active) in assay [1], 1.47 µM (active) in assay [2] and 79.6 µM (active) in [10]. The compound was classed as inactive in assay [8] and in [7].
`C1COCCN1`: the outcome in [9], in assay [1], in assay [2], in assay [5] and in assay [8] was inactive.
